Experimental data reported in PubChem BioAssay (NCATS).
Several values for one entry are separate records, joined by “and”; a condition that tells them apart may be missing. Equal entries are not always repeated. Results filed as inconclusive are left out. More than one record can exist for a structure, and the calls need not agree. Activity calls are given as the source filed them. Calls follow the shape of the dose curve; as a rule, active = well fitted inhibition curve with a large enough effect; inconclusive = small, poorly fitted or top-dose-only effect; inactive = flat fitted curve, though single readings scatter.

How the values were obtained:
[1] = Drug repurposing screens with cells derived from glioblastoma tumor samples (AID 1345199); conditions: GBM patient neurospheres viability, ATP luminescence, 48 h; also: nearly all actives have a fitted effect of over 40% in size
Outline: (§1)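 Four patient lines of CD133+ GBM neurospheres were screened at several concentrations; hits were retested in those lines plus three slower-growing GBM lines, using 48-hour treatment and ATP-based viability.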

[2] = system: astro; experiment: as above; conditions: viability, ATP luminescence, 48 h; series mostly up to 45.9 µM
Outline: as §1

[3] = at 45.9 µM (top of the series), tumour line B
[4] = at 45.9 µM (top of the series), tumour line D
[5] = at 46.1 µM (top of the series), tumour line C
[6] = at 46 µM (top of the series), tumour line A
[7] = at 108 µM (top of the series), tumour line B
[8] = at 108 µM (top of the series), tumour line D
[9] = at 20 µM (top of the series), tumour line C
[10] = at 21.2 µM (top of the series), tumour line B
[11] = at 21.2 µM (top of the series), tumour line D
[12] = at 21.3 µM (top of the series), tumour line A
% is scaled to controls: 0 for no effect and ±100 for the full control effect; potency is read from the fitted curve at half-maximal effect.

CCCCCCCCCC(=O)O[C@H]1CC[C@H]2[C@@H]3CCC4=CC(=O)CC[C@]4(C)[C@H]3CC[C@]12C
inactive: activity, negative = cell killing [1, 3] -12.8% | activity, negative = cell killing [1, 4] -20.9% | activity, negative = cell killing [1, 5] -14.9%
active: Potency ([1]; tumour line A) 15.8 µM

CCN(CC)C(=O)N[C@H]1C[C@@H]2c3cccc4[nH]cc(c34)C[C@H]2N(C)C1
active: Potency ([1]; tumour line A) 22.4 µM
inactive: activity, negative = cell killing [1, 3] -22.5% | activity, negative = cell killing [1, 4] -14.1% | activity, negative = cell killing [1, 5] -20.3% | Potency [2]

S=C(S)N1CCNCC1
inactive: activity, negative = cell killing [1, 3] -3.67% | activity, negative = cell killing [1, 4] -4.89% | activity, negative = cell killing [1, 6] -30% | activity, negative = cell killing [1, 5] -13.9% | Potency [2]

O=C1C2CC=CCC2C(=O)N1SC(Cl)(Cl)Cl (stereo unspecified)
inactive: activity, negative = cell killing [1, 5] -4.36%
active: Potency ([1]; tumour line A) 7.08 µM | Potency ([1]; tumour line B) 20 µM | Potency ([1]; tumour line D) 11.2 µM

CN1c2ccccc2C(NCCCCCCC(=O)O)c2ccc(Cl)cc2S1(=O)=O (stereo unspecified)
inactive: activity, negative = cell killing [1, 3] -13.7% | activity, negative = cell killing [1, 4] 2.81% | activity, negative = cell killing [1, 6] -22.5% | activity, negative = cell killing [1, 5] -20.5%

Oc1ccc2c3c1O[C@H]1[C@@H](O)CC[C@@]4(O)[C@@H](C2)N(CC2CCC2)CC[C@]314
inactive: activity, negative = cell killing [1, 3] -15.8% | activity, negative = cell killing [1, 4] -17.2% | activity, negative = cell killing [1, 6] 7.3% | activity, negative = cell killing [1, 5] -0.783% | Potency [2]

CC1(C)[C@H](C=C(Cl)Cl)[C@H]1C(=O)OCc1c(F)c(F)cc(F)c1F
inactive: activity, negative = cell killing [1, 3] -3.56% | activity, negative = cell killing [1, 4] -11.5% | activity, negative = cell killing [1, 6] -26.8% | activity, negative = cell killing [1, 5] -13.8% | Potency [2]

CC(C)(O)[C@@H]1[C@H]2OC(=O)[C@@H]1[C@]1(O)C[C@H]3O[C@]34C(=O)O[C@H]2[C@]14C
inactive: activity, negative = cell killing [1, 3] -2.1% and -10.8% | activity, negative = cell killing [1, 4] 11.7% and -21% | activity, negative = cell killing [1, 6] -37.4% and -27.2% | activity, negative = cell killing [1, 5] -9.46% and -22% | Potency [2]

CC(=O)OO
inactive: activity, negative = cell killing [1, 3] -7.1% | activity, negative = cell killing [1, 4] -0.699% | activity, negative = cell killing [1, 6] -24.9% | activity, negative = cell killing [1, 5] 3.69% | Potency [2]

O[C@H]1[C@H]2[C@H](O)CCCN2C[C@H]1O
inactive: activity, negative = cell killing [1, 3] 0.771% | activity, negative = cell killing [1, 4] -7.2% | activity, negative = cell killing [1, 6] -40.5% | activity, negative = cell killing [1, 5] -19.9% | Potency [2]

CC(C)CCC(=O)O[C@H]1CC[C@H]2[C@@H]3CCC4=CC(=O)CC[C@]4(C)[C@H]3CC[C@]12C
active: Potency ([1]; tumour line A) 11.2 µM | Potency ([1]; tumour line B) 22.4 µM
inactive: activity, negative = cell killing [1, 5] -19.7%

CCNC(C)Cc1cccc(C(F)(F)F)c1 (stereo unspecified)
inactive: activity, negative = cell killing [1, 3] -2.98% | activity, negative = cell killing [1, 4] -5.81% | activity, negative = cell killing [1, 6] -19.5% | activity, negative = cell killing [1, 5] -4.96% | Potency [2]

C[C@H]1CC[C@]2(NC1)O[C@H]1C[C@H]3[C@@H]4CC[C@H]5C[C@@H](O)CC[C@]5(C)[C@H]4CC[C@]3(C)[C@H]1[C@@H]2C
active: Potency ([1]; tumour line A) 8.91 µM
inactive: activity, negative = cell killing [1, 3] -14.5% | activity, negative = cell killing [1, 4] -28.2% | activity, negative = cell killing [1, 5] -9.91% | Potency [2]

CC(C)Nc1ccc(Nc2ccccc2)cc1
active: Potency ([1]; tumour line A) 11.2 µM | Potency ([1]; tumour line B) 17.8 µM | Potency ([1]; tumour line D) 20 µM | Potency [2] 22.4 µM
inactive: activity, negative = cell killing [1, 5] -13.8%

C[C@]12C=CC(=O)C=C1CC[C@@H]1[C@@H]2CC[C@]2(C)OC(=O)CC[C@@H]12
inactive: activity, negative = cell killing [1, 3] -3.73% | activity, negative = cell killing [1, 4] -7.84% | activity, negative = cell killing [1, 6] -28.6% | activity, negative = cell killing [1, 5] 1.2% | Potency [2]

CN1[C@H]2CC[C@@H]1[C@@H](C(=O)O)[C@@H](OC(=O)c1ccccc1)C2
inactive: activity, negative = cell killing [1, 3] -13.9% | activity, negative = cell killing [1, 4] -11.4% | activity, negative = cell killing [1, 6] -27% | activity, negative = cell killing [1, 5] -10.2% | activity, negative = cell killing ([1]; at 99.2 µM (top of the series), tumour line C) -6.57% | activity, negative = cell killing ([1]; at 108 µM (top of the series), tumour line A) -26.2% | activity, negative = cell killing [1, 7] -7.59% | activity, negative = cell killing [1, 8] -7.94% | Potency [2]

CCCCC[C@@H](O)C1C(=O)OC(C)[C@H](O)/C=C/C=C/C=C/C=C/C=C(\C)C(O)C(O)C(O)C[C@H](O)C[C@H](O)C[C@H](O)C[C@H](O)C[C@@H]1O (stereo partly specified)
inactive: activity, negative = cell killing [1, 3] -7.45% and 7.1% | activity, negative = cell killing [1, 4] 14.9% and -7.76% | activity, negative = cell killing [1, 6] -18.3% and -29% | activity, negative = cell killing [1, 5] -15.7% and -7.35% | Potency [2]

CN(C)[C@H](Cc1ccccc1)c1ccccc1
active: Potency ([1]; tumour line A) 20 µM
inactive: activity, negative = cell killing [1, 3] -3.48% | activity, negative = cell killing [1, 4] -20.8% | activity, negative = cell killing [1, 5] -18.9% | Potency [2]

CCCC(=O)OC(C(Cl)(Cl)Cl)P(=O)(OC)OC (stereo unspecified)
inactive: activity, negative = cell killing [1, 3] -9.86% | activity, negative = cell killing [1, 4] -6.58% | activity, negative = cell killing [1, 6] -3.23% | activity, negative = cell killing [1, 5] 7.15% | Potency [2]

CCNCC(O)c1cccc(O)c1 (stereo unspecified)
inactive: activity, negative = cell killing [1, 9] 5.83% | activity, negative = cell killing [1, 10] -15.1% | activity, negative = cell killing [1, 11] -23% | activity, negative = cell killing [1, 12] -30.1% | Potency [2]

CCC(N)Cc1c[nH]c2ccccc12 (stereo unspecified)
active: Potency ([1]; tumour line A) 31.6 µM
inactive: activity, negative = cell killing [1, 3] -19.3% | activity, negative = cell killing [1, 4] -10.1% | activity, negative = cell killing [1, 5] -22.2% | activity, negative = cell killing [1, 7] -20.5% | activity, negative = cell killing [1, 8] -20.7% | Potency [2]

CCC1(C)CC(=O)NC(=O)C1
inactive: activity, negative = cell killing [1, 9] -7.73% | activity, negative = cell killing [1, 10] -6.36% | activity, negative = cell killing [1, 11] -5.16% | activity, negative = cell killing [1, 12] -9.96% | Potency [2]
